Measured values: paper PMC7862700, “An all-to-all approach to the identification of sequence-specific readers for epigenetic DNA modifications on cytosine”

Legend:
Assay in all cases: DAPPL (digital affinity profiling via proximity ligation, sequencing); 10 mM Tris-HCl pH 7.5, 50 mM NaCl, 1 mM DTT, 4% glycerol, room temperature, 30 min; GST-TFs on glutathione beads, 16-mer random dsDNA library, 0.1% formaldehyde crosslink after washing; high values mean tight binding
FEV = target: T1, FEV (Homo sapiens, UniProt Q99581 1-238); settings: protein: recombinant; tags: N-terminal GST; dsDNA, one strand shown
T1 sequence: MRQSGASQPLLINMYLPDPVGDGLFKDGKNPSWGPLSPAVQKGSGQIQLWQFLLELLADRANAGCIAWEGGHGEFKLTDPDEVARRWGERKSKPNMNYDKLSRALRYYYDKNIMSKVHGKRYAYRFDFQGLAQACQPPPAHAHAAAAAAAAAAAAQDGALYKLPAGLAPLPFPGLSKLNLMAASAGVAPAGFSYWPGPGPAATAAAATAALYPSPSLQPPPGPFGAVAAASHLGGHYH
Outline: (§1)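 Pools of DNA-barcoded human transcription factors, expressed in yeast as GST fusions on glutathione beads and combined with a tag-only sample, were incubated with 200 nmole of a 16-mer random double-stranded DNA library. Incubation took 30 min at room temperature in Tris/NaCl/DTT/glycerol buffer and was followed by washing, 0.1% formaldehyde crosslinking, proximity ligation (BsaI/T4 ligase, 1 h, 37 °C), PCR amplification and sequencing on an Illumina NextSeq500. Binding signal is the ratio of a hexamer's read frequency for a factor to its frequency for the tag-only sample.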

ETV5 = ETV5 (Homo sapiens, UniProt P41161 1-510); settings: protein: recombinant; tags: N-terminal GST; dsDNA, one strand shown
Outline: as §1

HSF1 = HSF1 (Homo sapiens, UniProt Q00613 1-529); settings: protein: recombinant; tags: N-terminal GST; chain copies: 3; dsDNA, one strand shown
Outline: as §1

SPIC = target: T2, SPIC (Homo sapiens, UniProt Q8N5J4 1-248); settings: protein: recombinant; tags: N-terminal GST; dsDNA, one strand shown
T2 sequence: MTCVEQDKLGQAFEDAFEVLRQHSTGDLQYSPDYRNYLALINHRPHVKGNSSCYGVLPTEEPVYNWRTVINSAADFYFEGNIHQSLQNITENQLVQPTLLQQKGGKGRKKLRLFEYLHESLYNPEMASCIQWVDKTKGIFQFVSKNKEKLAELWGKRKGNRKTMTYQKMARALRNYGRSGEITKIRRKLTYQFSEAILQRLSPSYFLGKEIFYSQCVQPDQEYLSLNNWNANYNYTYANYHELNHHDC
Outline: as §1

ELF4 = ELF4 (Homo sapiens, UniProt Q99607 1-663); settings: protein: recombinant; tags: N-terminal GST; dsDNA, one strand shown
Outline: as §1

ELK4 = target: T3, ELK4 (Homo sapiens, UniProt P28324-2 1-405); settings: protein: recombinant; tags: N-terminal GST; dsDNA, one strand shown
T3 sequence: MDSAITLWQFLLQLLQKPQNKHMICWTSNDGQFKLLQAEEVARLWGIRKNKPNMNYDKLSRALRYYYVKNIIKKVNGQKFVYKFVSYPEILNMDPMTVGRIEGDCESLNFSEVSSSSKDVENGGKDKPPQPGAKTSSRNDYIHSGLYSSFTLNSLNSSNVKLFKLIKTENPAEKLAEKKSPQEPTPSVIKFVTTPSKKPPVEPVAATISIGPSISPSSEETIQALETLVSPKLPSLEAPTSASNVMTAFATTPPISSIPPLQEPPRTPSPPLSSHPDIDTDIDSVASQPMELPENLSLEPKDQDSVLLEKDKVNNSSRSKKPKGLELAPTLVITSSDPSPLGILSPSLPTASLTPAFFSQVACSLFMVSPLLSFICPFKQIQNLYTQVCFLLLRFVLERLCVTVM
Outline: as §1

ETV2 = target: T4, ETV2 (Homo sapiens, UniProt O00321 1-342); settings: protein: recombinant; tags: N-terminal GST; dsDNA, one strand shown
T4 sequence: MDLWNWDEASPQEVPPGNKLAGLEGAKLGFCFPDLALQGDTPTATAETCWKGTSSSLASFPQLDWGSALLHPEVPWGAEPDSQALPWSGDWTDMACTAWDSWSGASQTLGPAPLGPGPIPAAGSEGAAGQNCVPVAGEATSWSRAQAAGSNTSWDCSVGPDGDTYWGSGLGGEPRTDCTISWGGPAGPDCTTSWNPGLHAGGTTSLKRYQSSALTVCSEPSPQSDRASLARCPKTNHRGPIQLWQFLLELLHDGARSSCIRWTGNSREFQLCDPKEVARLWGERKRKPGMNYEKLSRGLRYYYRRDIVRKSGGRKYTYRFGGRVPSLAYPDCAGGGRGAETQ
Outline: as §1

ELF3 = target: T5, ELF3 (Homo sapiens, UniProt P78545 1-371); settings: protein: recombinant; tags: N-terminal GST; dsDNA, one strand shown
T5 sequence: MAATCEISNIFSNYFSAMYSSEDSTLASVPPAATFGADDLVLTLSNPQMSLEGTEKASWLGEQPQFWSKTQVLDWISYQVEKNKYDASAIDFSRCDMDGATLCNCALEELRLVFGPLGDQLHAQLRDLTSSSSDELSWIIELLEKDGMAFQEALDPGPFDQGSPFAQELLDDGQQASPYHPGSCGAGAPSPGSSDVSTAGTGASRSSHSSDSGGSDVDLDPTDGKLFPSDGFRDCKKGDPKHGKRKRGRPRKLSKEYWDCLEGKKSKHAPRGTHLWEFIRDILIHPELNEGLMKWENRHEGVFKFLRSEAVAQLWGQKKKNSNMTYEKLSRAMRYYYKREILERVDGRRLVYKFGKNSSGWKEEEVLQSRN
Outline: as §1

CRX = CRX (Homo sapiens, UniProt O43186 1-299); settings: protein: recombinant; tags: N-terminal GST; dsDNA, one strand shown
Outline: as §1

ETV1 = ETV1 (Homo sapiens, UniProt P50549 1-477); settings: protein: recombinant; tags: N-terminal GST; dsDNA, one strand shown
Outline: as §1

ERF = target: T6, ERF (Homo sapiens, UniProt P50548 1-548); settings: protein: recombinant; tags: N-terminal GST; dsDNA, one strand shown
T6 sequence: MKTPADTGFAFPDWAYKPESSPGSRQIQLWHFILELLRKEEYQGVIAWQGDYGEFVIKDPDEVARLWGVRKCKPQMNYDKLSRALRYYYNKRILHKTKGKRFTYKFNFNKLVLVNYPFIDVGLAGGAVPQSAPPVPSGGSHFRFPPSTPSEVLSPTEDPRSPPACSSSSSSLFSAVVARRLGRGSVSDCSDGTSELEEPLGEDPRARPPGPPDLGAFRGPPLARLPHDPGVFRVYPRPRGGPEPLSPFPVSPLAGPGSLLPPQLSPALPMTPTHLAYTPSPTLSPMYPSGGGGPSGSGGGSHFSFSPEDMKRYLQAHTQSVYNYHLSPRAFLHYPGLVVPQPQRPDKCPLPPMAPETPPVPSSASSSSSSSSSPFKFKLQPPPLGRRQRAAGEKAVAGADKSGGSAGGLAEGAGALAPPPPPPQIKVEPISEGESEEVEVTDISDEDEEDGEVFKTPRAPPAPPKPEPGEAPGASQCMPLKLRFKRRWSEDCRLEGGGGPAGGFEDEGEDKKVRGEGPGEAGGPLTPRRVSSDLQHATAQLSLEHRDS
Outline: as §1

ETV3L = target: T7, ETV3L (Homo sapiens, UniProt Q6ZN32 1-361); settings: protein: recombinant; tags: N-terminal GST; dsDNA, one strand shown
T7 sequence: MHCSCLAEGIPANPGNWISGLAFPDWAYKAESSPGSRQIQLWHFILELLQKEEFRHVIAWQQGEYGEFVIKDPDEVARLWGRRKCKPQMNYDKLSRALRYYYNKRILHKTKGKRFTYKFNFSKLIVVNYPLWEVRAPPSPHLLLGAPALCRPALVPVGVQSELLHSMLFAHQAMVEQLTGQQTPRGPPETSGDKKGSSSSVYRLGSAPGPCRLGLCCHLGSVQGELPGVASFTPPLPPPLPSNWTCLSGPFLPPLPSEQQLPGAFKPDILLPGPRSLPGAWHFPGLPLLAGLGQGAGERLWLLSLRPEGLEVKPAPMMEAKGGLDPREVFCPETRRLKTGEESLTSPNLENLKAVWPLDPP
Outline: as §1

ETS2 = target: T8, ETS2 (Homo sapiens, UniProt P15036 1-469); settings: protein: recombinant; tags: N-terminal GST; dsDNA, one strand shown
T8 sequence: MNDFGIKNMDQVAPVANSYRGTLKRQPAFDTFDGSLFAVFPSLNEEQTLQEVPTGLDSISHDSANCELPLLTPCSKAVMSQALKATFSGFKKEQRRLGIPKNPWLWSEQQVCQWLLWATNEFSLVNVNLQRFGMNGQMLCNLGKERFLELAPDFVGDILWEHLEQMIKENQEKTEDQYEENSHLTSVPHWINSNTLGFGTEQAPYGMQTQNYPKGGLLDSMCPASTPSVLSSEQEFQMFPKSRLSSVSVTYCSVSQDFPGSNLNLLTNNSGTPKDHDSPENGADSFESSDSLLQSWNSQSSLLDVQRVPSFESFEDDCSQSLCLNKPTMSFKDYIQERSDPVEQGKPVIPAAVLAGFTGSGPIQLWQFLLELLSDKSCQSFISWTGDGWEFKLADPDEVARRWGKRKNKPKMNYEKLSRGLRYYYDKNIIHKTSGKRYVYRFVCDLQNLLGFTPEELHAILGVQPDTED
Outline: as §1

SPDEF = target: T9, SPDEF (Homo sapiens, UniProt O95238 1-335); settings: protein: recombinant; tags: N-terminal GST; dsDNA, one strand shown
T9 sequence: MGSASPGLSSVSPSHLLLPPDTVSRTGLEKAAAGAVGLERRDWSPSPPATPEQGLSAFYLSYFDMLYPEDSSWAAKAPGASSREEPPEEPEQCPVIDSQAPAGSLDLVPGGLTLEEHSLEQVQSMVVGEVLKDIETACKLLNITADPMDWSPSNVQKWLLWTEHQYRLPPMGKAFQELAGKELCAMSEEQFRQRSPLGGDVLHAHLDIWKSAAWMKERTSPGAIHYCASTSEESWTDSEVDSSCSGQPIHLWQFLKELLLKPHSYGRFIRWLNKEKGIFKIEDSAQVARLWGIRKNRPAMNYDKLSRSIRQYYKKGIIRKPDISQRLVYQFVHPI
Outline: as §1

ETV7 = target: T10, ETV7 (Homo sapiens, UniProt Q9Y603 1-341); settings: protein: recombinant; tags: N-terminal GST; dsDNA, one strand shown
T10 sequence: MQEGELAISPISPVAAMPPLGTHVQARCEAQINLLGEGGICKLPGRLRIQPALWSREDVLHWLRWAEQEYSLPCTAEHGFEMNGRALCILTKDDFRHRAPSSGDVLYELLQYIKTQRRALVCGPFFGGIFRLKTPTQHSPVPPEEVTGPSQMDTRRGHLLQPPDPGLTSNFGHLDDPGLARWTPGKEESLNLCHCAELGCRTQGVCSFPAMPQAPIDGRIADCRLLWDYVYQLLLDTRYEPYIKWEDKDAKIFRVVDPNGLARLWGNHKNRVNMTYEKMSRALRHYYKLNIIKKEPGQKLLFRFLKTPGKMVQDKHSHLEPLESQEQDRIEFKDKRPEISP
Outline: as §1

ELF5 = target: T11, ELF5 (Homo sapiens, UniProt Q9UKW6-2 1-255); settings: protein: recombinant; tags: N-terminal GST; dsDNA, one strand shown
T11 sequence: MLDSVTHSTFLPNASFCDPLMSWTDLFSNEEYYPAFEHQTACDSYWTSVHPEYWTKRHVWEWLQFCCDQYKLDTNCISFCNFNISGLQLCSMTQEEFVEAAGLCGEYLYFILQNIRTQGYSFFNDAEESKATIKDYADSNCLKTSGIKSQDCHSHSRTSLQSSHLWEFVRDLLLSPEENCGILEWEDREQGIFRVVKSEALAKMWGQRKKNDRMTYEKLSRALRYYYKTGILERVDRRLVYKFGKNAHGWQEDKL
Outline: as §1

ETV3 = target: T12, ETV3 (Homo sapiens, UniProt P41162-2 1-143); settings: protein: recombinant; tags: N-terminal GST; dsDNA, one strand shown
T12 sequence: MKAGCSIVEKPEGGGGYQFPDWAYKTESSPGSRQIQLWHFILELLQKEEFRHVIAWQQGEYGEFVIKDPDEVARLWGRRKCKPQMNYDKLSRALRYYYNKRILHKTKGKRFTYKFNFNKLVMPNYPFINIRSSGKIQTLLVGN
Outline: as §1

ETV6 = ETV6 (Homo sapiens, UniProt P41212 1-452); settings: protein: recombinant; tags: N-terminal GST; dsDNA, one strand shown
Outline: as §1

Chain of ETV1 (P50549 whole entry): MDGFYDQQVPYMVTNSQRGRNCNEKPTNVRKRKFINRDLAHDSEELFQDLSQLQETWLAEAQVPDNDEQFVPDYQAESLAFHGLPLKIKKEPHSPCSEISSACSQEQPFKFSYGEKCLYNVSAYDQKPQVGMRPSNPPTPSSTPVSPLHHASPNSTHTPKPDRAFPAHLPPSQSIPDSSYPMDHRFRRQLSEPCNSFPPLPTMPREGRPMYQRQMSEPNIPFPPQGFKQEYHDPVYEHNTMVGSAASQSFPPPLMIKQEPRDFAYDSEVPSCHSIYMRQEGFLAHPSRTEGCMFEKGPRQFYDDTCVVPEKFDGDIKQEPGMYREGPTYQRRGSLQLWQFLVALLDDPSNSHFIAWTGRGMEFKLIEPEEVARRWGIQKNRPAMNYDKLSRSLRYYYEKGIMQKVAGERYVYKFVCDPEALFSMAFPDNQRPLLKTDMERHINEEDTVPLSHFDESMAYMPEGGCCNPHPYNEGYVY
Chain of HSF1 (Q00613 whole entry): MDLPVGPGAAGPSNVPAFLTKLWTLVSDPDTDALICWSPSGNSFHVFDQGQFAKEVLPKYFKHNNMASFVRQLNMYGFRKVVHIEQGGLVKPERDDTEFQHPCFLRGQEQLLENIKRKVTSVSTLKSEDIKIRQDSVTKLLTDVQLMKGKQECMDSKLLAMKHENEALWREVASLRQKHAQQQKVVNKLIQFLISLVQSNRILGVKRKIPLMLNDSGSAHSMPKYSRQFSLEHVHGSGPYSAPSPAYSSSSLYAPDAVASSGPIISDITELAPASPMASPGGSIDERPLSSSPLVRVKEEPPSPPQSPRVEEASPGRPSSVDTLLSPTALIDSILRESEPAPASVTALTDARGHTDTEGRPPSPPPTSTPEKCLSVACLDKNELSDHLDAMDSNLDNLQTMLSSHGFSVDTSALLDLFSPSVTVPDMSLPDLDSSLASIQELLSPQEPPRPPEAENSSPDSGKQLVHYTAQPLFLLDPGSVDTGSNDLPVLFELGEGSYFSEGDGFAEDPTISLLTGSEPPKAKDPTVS
Chain of ELF4 (Q99607 whole entry): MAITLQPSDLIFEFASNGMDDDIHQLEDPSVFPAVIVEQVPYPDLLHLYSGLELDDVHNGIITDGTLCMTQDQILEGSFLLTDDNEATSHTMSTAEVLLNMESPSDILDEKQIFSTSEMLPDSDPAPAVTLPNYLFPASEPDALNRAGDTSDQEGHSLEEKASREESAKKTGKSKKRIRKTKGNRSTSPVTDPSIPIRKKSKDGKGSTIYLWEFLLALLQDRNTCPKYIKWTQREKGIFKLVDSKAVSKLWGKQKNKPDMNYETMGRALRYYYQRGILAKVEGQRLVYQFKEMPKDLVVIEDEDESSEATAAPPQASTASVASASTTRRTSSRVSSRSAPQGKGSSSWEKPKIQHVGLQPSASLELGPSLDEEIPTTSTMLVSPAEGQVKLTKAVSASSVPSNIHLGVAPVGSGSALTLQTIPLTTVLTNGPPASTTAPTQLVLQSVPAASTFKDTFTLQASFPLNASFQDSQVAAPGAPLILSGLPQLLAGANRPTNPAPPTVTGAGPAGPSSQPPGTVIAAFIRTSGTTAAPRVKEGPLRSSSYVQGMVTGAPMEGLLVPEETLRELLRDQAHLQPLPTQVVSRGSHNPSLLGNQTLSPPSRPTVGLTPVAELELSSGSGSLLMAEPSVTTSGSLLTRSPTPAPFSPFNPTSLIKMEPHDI
Chain of ETV6 (P41212 whole entry): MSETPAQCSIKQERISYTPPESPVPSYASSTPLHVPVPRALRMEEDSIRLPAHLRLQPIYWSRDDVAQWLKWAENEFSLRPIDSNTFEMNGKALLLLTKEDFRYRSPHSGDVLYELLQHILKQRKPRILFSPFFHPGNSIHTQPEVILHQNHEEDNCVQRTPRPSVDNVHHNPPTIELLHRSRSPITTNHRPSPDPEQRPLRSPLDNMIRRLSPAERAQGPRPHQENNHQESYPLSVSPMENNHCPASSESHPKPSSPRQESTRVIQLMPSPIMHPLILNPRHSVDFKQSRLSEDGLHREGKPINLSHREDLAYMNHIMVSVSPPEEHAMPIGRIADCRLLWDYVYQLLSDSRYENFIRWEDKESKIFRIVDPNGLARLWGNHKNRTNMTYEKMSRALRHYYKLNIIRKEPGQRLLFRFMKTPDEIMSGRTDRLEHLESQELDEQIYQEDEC
Chain of ETV5 (P41161 whole entry): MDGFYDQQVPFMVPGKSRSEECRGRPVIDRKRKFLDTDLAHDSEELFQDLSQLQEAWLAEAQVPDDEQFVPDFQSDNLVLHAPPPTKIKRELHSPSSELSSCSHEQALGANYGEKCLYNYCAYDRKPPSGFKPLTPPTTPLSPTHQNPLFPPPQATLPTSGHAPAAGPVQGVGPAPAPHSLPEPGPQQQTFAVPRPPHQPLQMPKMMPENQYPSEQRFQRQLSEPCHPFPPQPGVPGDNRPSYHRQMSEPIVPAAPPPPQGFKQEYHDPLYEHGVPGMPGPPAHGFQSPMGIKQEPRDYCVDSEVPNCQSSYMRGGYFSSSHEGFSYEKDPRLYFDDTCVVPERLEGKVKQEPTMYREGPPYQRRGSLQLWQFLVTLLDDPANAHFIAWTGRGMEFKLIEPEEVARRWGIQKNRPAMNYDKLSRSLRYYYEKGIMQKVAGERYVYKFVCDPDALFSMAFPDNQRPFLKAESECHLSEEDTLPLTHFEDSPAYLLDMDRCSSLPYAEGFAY
Chain of CRX (O43186 whole entry): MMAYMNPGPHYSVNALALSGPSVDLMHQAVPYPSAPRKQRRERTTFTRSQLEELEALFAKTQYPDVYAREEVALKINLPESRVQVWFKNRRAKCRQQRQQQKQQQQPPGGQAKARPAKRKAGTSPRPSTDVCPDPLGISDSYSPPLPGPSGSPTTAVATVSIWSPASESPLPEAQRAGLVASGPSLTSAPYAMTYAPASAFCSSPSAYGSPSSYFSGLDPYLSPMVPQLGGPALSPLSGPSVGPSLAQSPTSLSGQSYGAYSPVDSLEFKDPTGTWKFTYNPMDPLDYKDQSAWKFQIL

## ATTTCT
FEV
  binding signal: 1.43 fold enrichment (6-mer frequency, TF over GST control)
ETV5
  binding signal: 1.39 fold enrichment (6-mer frequency, TF over GST control)
HSF1
  binding signal: 2.3 fold enrichment (6-mer frequency, TF over GST control)
SPIC
  binding signal: 1.49 fold enrichment (6-mer frequency, TF over GST control)
ELF4
  binding signal: 1.4 fold enrichment (6-mer frequency, TF over GST control)
ELK4
  binding signal: 1.66 fold enrichment (6-mer frequency, TF over GST control)
ETV2
  binding signal: 1.4 fold enrichment (6-mer frequency, TF over GST control)
ELF3
  binding signal: 1.76 fold enrichment (6-mer frequency, TF over GST control)
CRX
  binding signal: 1.68 fold enrichment (6-mer frequency, TF over GST control)
ETV1
  binding signal: 1.51 fold enrichment (6-mer frequency, TF over GST control)
ERF
  binding signal: 1.35 fold enrichment (6-mer frequency, TF over GST control)
ETV3L
  binding signal: 1.49 fold enrichment (6-mer frequency, TF over GST control)
ETS2
  binding signal: 1.54 fold enrichment (6-mer frequency, TF over GST control)
SPDEF
  binding signal: 1.4 fold enrichment (6-mer frequency, TF over GST control)
ETV7
  binding signal: 1.47 fold enrichment (6-mer frequency, TF over GST control)
ELF5
  binding signal: 1.5 fold enrichment (6-mer frequency, TF over GST control)
ETV3
  binding signal: 1.42 fold enrichment (6-mer frequency, TF over GST control)
ETV6
  binding signal: 1.39 fold enrichment (6-mer frequency, TF over GST control)
